Screening data: PubChem BioAssay, National Center for Advancing Translational Sciences (NCATS)
TDP1 cell noCPT: qHTS for Inhibitors of human tyrosyl-DNA phosphodiesterase 1 (TDP1): qHTS in cells in absence of CPT. DT40 Tdp1-/- hTDP1 cells, no CPT, ATP luminescence, 48 h. 420,000 tested, 15% active. Potency, µM (highest dose often 46.2 µM), for inactives: at the highest dose activity change, negative = growth inhibition, actives largely listed as inhibitors; further: potency means the concentration at half of the fitted maximal effect; nearly all actives have a fitted effect of over 55% in size
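Compound effects on proliferation are scored in DT40 Tdp1-/-;hTDP1 cells in the absence of CPT. ATP levels (CellTiter-Glo luminescence) are recorded after a ≥48 hr, 37 °C incubation.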
uPA generation: qHTS for Inhibitors of Cell Surface uPA Generation | AID 540303, 2011 | cell surface uPA generation assay, qHTS | 330,000 tested, 0.31% active | Potency, µM (series often up to 38.3 µM), for inactives: at the highest dose activity change, negative = inhibition, actives largely listed as inhibitors; active means well fitted inhibition curve with a large enough effect; inconclusive means small, poorly fitted or top-dose-only effect; inactive means no such curve, though single readings can be large or run the other way; tested in mouse RAW 264.7 cells; further: potency means the concentration at half of the fitted maximal effect; nearly all actives have a fitted effect of over 55% in size
HT1080 IDH1KD tx: qHTS for induction of synthetic lethality in tumor cells producing 2HG: qHTS for the HT-1080-IDH1KD cell line | Potency, µM (top dose mostly 46.1 µM), inactives show at the top dose activity, negative = toxicity, most hits filed as cytotoxic | 360,000 tested, 2% active | HT-1080 IDH1 knockdown viability, ATP luminescence, 48 h;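 further: potency means the concentration at half of the fitted maximal effect; 0% = DMSO wells and -100% = cell-free medium wells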
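Luminescent ATP read-out (CellTiter-Glo, 10 min at room temperature) after 48 h compound exposure at 37 °C gave viability of IDH1-knockdown HT-1080 cells. Activity was normalised to DMSO and cell-free wells, then fitted as concentration-response curves.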
IL1B secr inh: qHTS for Inhibitors of Inflammasome Signaling: IL-1-beta AlphaLISA Primary Screen | THP-1 LPS/ATP IL-1B secretion, AlphaLISA, 16 h; active compounds read low | activity change, % at 57.5 µM | 360,000 tested, 4.7% active | AID 743279, 2014; in the data active means activity change below about -50%; inconclusive means mostly about -30% to -49%
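Secreted IL-1B measured by AlphaLISA bead assay after 16 h compound exposure of THP-1 cells; compounds (final up to 57.5 uM) added 1 h before LPS (250 ng/mL) and ATP (1.25 mM) stimulation; lower signal means less secretion.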
HT1080-NT tox: qHTS for induction of synthetic lethality in tumor cells producing 2HG: qHTS for the HT-1080-NT fibrosarcoma cell line; Potency, µM (doses to about 46.1 µM), without a hit: at the highest dose activity, negative = less viability, hits mostly cytotoxic; 360,000 tested, 1.6% active; HT-1080-NT fibrosarcoma viability, CellTiter-Glo ATP luminescence, 48 h;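 further: NT is the 2HG producing partner of a matched IDH1 knockdown line; potency means the concentration at half of the fitted maximal effect; 0% = DMSO-treated cells and -100% = media-only wells without cells; nearly all actives have a fitted effect of over 55% in size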
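Read-out is CellTiter-Glo luminescence after 10 minutes at room temperature, following 48 hours' compound treatment of HT-1080-NT cells (750 cells/well, RPMI, 5% FBS, 37 degrees C).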
TDP1 cell CPT: qHTS for Inhibitors of human tyrosyl-DNA phosphodiesterase 1 (TDP1): qHTS in cells in presence of CPT. chicken DT40 Tdp1-/-;hTDP1 cells + 20 nM CPT, ATP luminescence, 48 h. Potency, µM (titrated, usually from 46.2 µM), inactives show at the highest dose activity change, negative = growth inhibition, hits mostly inhibitors. 420,000 tested, 12% active; further: potency means the concentration at half of the fitted maximal effect; nearly all actives have a fitted effect of over 55% in size
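Chicken DT40 Tdp1-/- cells complemented with human TDP1, 400 cells/well, exposed to compounds plus 20 nM camptothecin for at least 48 h at 37 C; viability read as ATP content by CellTiter-Glo luminescence.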
* = called active by the depositor; ? = inconclusive; nt = no result given; [ ] = dose if it differs, or a comment. An excerpt weighted towards active compounds, which were near 19% of everything screened. Unless noted, the call rests on the fitted dose curve; in most records, active means well fitted curve in the direction sought with a large enough effect; inconclusive means small, poorly fitted or top-dose-only effect, or another doubt; inactive means no such curve, though single readings can be large; an effect the other way counts as inactive or inconclusive. Unless noted, on the % scale 0 is the no-effect control and ±100 the full control effect.

SMILES | TDP1 cell noCPT | uPA generation | HT1080 IDH1KD tx | IL1B secr inh | HT1080-NT tox | TDP1 cell CPT
Cc1ccc(C(=O)OCC(=O)c2ccc(S(=O)(=O)N3CCCCC3)cc2)o1 | -2.3% | 0.4% | 0.0% | -10.1 | -4.0% | -8.2%
COC(=O)c1c(SCC(=O)Nc2cccc(Cl)c2C)[nH]c2ccccc2c1=O | ? | nt | nt | nt | nt | 23.1µM*
C=C1NN(C(C)C(=O)O)C(=O)N1c1ccc(OCc2ccccc2)cc1 (configuration not stated) | -10.0% | nt | nt | nt | nt | -22.7%
CN(C)c1ccc(C=C(C#N)C(=O)c2ccccc2)cc1Br | -1.8% | nt | 8.6% | -16.3 | 6.2% | -0.6%
COc1ccc([C@H]2C[C@@H](n3cc(COC(=O)c4ccccc4)nn3)[C@H](O)CN2Cc2cccs2)cc1 | ? | nt | 16.6% | 17.0 | 13.9% | ?
CCOc1ccc(NC(=O)CSc2nc3c([nH]c4ccccc43)c(=O)n2C)cc1 | -12.8% | 9.5% | -2.9% | 13.6 | -4.1% | -3.7%
CCN(CC)c1ccc(C=NCCc2ccc(S(N)(=O)=O)cc2)cc1 | -2.2% | 6.0% | 6.8% | 9.6 | 13.5% | 1.3%
CN(CC(=O)Nc1ccc(F)c(Cl)c1)S(=O)(=O)c1ccc2c(c1)n(C)c(=O)c(=O)n2C | ? | 0.9% | -3.1% | -2.2 | -5.1% | ?
N=C(N1CCCc2ccccc21)N1CCCc2ccccc21 | 20.6µM* | -8.8% | ? | -14.3 | ? | 16.4µM*
Cc1cccc(NC(=S)N=Nc2c(O)[nH]c3ccccc23)c1 | 4.61µM* | -8.6% | ? | 14.8 | ? | 3.26µM*
CC1(C(=O)NCC2CCCCC2)CCN1C(=O)Cc1ccc(-c2ccccc2)cc1 (configuration not stated) | 23.1µM* | nt | ? | -18.1 | ? | ?
Cc1ccc(S(=O)(=O)NCC(=O)NCC(=O)NCCc2ccc(Cl)cc2)cc1C | ? | nt | -18.0% | ? | -11.1% | ?
C=CCc1cccc(/C=N/NC(=O)CCC(=O)Nc2ccc(F)cc2)c1O | 8.2µM* | 5.4% | 23.1µM* | 124.2 | ? | 9.2µM*
N#Cc1ccc(C2CC(OCCF)=CC(=O)O2)cc1 (configuration not stated) | 2.4% | nt | 6.6% | 1.9 | 4.3% | 0.9%
Cc1ccc(NC(=O)c2ccc3nc(N4CCOCC4)sc3c2)c(Cl)c1 | ? | -7.4% | 2.6% | -8.7 | -2.1% | -11.8%
Cn1c(=O)c2c(c3ccccc31)OC(=O)CC2c1ccc(C(F)(F)F)cc1 (configuration not stated) | -9.3% | nt | nt | nt | nt | 26.2%
COc1ccccc1-c1noc(CCCC(=O)Nc2cccc(C(F)(F)F)c2)n1 | 18.4µM* | nt | nt | nt | nt | ?
CC1=CC(C)(C)N(S(=O)(=O)c2ccc(F)cc2)c2ccc(C)cc21 | 5.8µM* | ? | ? | 36.7 | 7.08µM* | ?
CCOc1ccc(C2C3=C(Nc4nc(N)[nH]c(=O)c42)c2ccccc2C3=O)cc1 (configuration not stated) | ? | 0.4% | -2.0% | -13.9 | 1.0% | ?
COc1ccc(NC(=O)CSc2nnc(N)s2)cc1 | -4.5% | -4.7% | 1.2% | 25.1 | 2.3% | -5.7%
Cc1ccc(C(=O)N2CCc3cc(CNS(=O)(=O)c4cccs4)ccc32)cc1 | 18.4µM* | nt | nt | nt | nt | 14.6µM*
C=C(C)C(=O)Nc1cccc(C2=NOC3(C2)C[C@H](C(N)=O)N(C(=O)COc2ccc(Cl)cc2)C3)c1 (some centres not stated) | -7.5% | 9.8% | 5.1% | -0.7 | 7.1% | -0.7%
Cc1cccc(-c2nc3c(C#N)c[nH]n3c2NC2CCCCC2)c1 | 20.6µM* | nt | nt | nt | nt | ?
COc1ccc(NC(=O)c2ccc(Cl)c(S(=O)(=O)N3CCc4ccccc4C3)c2)cn1 | 23.1µM* | -6.5% | -11.8% | -15.5 | -24.2% | 20.6µM*
Cn1c(=O)c2sccc2n2c(CCCC(=O)NCc3ccccc3)nnc12 | -20.2% | nt | nt | nt | nt | -27.4%
SMILES | TDP1 cell noCPT | uPA generation | HT1080 IDH1KD tx | IL1B secr inh | HT1080-NT tox | TDP1 cell CPT
O=[N+]([O-])c1nn(-c2ccc3c(c2)OCCO3)n(O)c1=Nc1ccccc1 | 23.1µM* | -4.2% | 1.6% | 14.8 | -7.5% | 25.9µM*
Cc1ccc(CN2CCN(C3CCN(C(=O)OC(C)(C)C)CC3)C(=O)C2=O)cc1 | -6.5% | nt | nt | nt | nt | -21.3%
CCS(=O)(=O)N1Cc2ccccc2CC1C(=O)N1CCN(c2cccc(C)c2C)CC1 (configuration not stated) | 14.6µM* | 2.7% | -3.2% | 4.0 | -1.8% | ?
O=C(CC1SC(=Nc2ccccc2)N(CCc2c[nH]c3ccccc23)C1=O)Nc1ccccc1F (configuration not stated) | ? | -6.9% | 20.6µM* | -80.2* | ? | ?
Cc1ccc(NC(=O)CC2Nc3cccc4cccc(c34)NC2=O)cc1 (configuration not stated) | 6.51µM* | nt | nt | nt | nt | ?
COCCCN1CC(=O)N2C(c3ccccc3)c3[nH]c4ccccc4c3C[C@H]2C1=O (some centres not stated) | 4.1% | -12.9% | -5.6% | -5.6 | -9.8% | 7.7%
O=C(Nc1cc(C(F)(F)F)ccc1-n1cncn1)c1ccc([N+](=O)[O-])o1 | 20.6µM* | -8.9% | -5.9% | -94.4* | 4.3% | 10.3µM*
Cc1cc(NC(=O)CSc2nc(C(C)C)nc3c2c(=O)n(C)c(=O)n3C)no1 | 16.4µM* | 0.1% | -4.9% | 31.1 | 11.3% | 16.4µM*
O=C(c1ccc2c(c1)OCO2)c1ccc[nH]1 | -20.2% | nt | 6.2% | -10.8 | 5.2% | -21.8%
COc1ccc(-c2csc(C)n2)cc1 | -16.5% | 0.7% | 7.5% | 0.0 | 20.9% | -9.2%
Cc1cccc(C)c1N=C1NN=C(c2ccccc2F)CS1 | 20.6µM* | -1.3% | -8.6% | 0.0 | -3.6% | 20.6µM*
O=C(CN1CCN(S(=O)(=O)c2ccc(F)cc2)CC1)Nc1cccc(C(F)(F)F)c1 | -21.0% | -4.8% | -5.4% | -69.0* | -13.4% | ?
COCCN1C(=O)CCC1(C)C(=O)NC1CCCCC1 (configuration not stated) | 9.5% | nt | 0.7% | 18.8 | ? | 8.3%
CCCCCCCCCCCCCCCC(=O)OC[C@@H](O)[C@H]1OC[C@H](O)[C@H]1O | -13.8% | nt | nt | nt | nt | 3.7%
O=S(=O)(c1ccc(N2CC=C(c3ccccc3)CC2)nc1)N1CCCC1 | 18.4µM* | nt | ? | -92.6* | ? | 16.4µM*
